Assay outcomes: PubChem BioAssay, National Center for Advancing Translational Sciences (NCATS)
Tau filament bind = binds recombinant human tau filaments | AID 596 | recombinant tau filaments, thioflavin S fluorescence, 15 h; filaments grown with octadecylsulfate alongside compound | Potency, µM (highest dose often 57.1 µM), inactives show at the highest dose activity change, negative = inhibition | 71,000 tested, 2% active | P10636;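 note: % is set by controls: 0 for no effect and ±100 for the full control effect; actives lower thioflavin S fluorescence by blocking filaments or displacing dye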
Target sequence (P10636 whole entry, looked up): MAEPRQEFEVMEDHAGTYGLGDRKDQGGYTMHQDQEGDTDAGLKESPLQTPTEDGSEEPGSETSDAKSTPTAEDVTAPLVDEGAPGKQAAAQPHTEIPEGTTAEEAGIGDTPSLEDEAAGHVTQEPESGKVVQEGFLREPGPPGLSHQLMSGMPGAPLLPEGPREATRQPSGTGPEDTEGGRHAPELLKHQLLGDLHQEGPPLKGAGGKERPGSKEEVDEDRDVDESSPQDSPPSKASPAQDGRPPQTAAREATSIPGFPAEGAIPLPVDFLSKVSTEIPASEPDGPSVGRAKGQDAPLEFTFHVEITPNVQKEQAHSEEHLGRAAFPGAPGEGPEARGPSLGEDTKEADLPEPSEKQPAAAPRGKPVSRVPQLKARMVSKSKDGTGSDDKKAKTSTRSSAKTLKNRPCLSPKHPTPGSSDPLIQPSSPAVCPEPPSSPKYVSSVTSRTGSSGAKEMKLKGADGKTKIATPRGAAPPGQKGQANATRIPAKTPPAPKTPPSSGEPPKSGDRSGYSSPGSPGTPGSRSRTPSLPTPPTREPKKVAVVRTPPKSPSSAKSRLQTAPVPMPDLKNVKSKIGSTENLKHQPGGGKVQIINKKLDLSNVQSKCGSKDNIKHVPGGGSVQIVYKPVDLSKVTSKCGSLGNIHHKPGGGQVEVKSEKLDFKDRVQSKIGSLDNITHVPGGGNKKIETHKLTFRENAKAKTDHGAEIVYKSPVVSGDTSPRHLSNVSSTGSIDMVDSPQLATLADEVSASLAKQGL
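Read-out: ThS fluorescence, 450 nm excitation/510 nm emission; lower signal marks blocked filament formation or displaced dye. Tau at 1 uM with 30 uM ODS, 10 uM ThS, 5 mM DTT, 100 mM NaCl, 10 mM HEPES pH 7.4; 15 h, 37 C.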
FLuc inh = inhibitors of firefly luciferase; purified firefly luciferase, luminescence, 8 min; Potency, µM (series often up to 57.1 µM), for the others: top-dose activity change, negative = inhibition, hits mostly inhibitors; 72,000 tested, 2.2% active; note: % is set by controls: 0 for no effect and ±100 for the full control effect; nearly all actives have a fitted effect of over 40% in size
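Substrate buffer containing 10 uM ATP (pH 7.2 imidazole, Mg2+, KCl, detergent, BSA) is dispensed, compound pinned in, then luciferase/luciferin detector mix added. After 8 min at ambient temperature, light output is measured.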
PK Bst = alters activity of Bacillus stearothermophilus pyruvate kinase | 51,000 tested, 1.2% active | Potency, µM | purified pyruvate kinase, luminescence ATP production; ribose 5-phosphate activator present at AC10; in the data active = potency below about 11 µM; inconclusive = mostly about 12 µM to 25 µM;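 the screen sought inhibitors and activators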;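 note: scaled between full activation by ribose 5 phosphate and full inhibition by luteolin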
TSHR agonist = TSH receptor (human) agonism; P16473; HEK293-CNG-TSHR cells (CNG channel as cAMP sensor), membrane potential dye, cAMP; Potency, µM (series often up to 57.1 µM), inactives show at the highest dose activation, actives largely listed as activators; 73,000 tested, 0.48% active; AID 926; active = well fitted activation curve with a large enough effect in the main read-out, with a control signal flat, not every such curve was filed as active; inconclusive = small, poorly fitted or top-dose-only effect, or a change in a side signal; inactive = no such curve, though single readings can be large or run the other way; % of control where 0% means no effect;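 note: the control signal comes from parental cells without the receptor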
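cAMP rise detected as CNG-channel membrane depolarization by fluorescent dye (emission 590 nm), 30 min after compound, following 60 min dye loading containing 100 uM RO 20-1724 at room temperature. Cells: TSHR/CNG HEK 293, with parental CNG HEK 293 as control.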
ERK AVP inh = blocks ERK signaling stimulated by vasopressin; Potency, µM (titrated, usually from 57.5 µM), without a hit: at the highest dose activity, negative = inhibition, usual class: inhibitors; 72,000 tested, 0.99% active; HEK293-V1b, vasopressin-stimulated pERK AlphaScreen; AID 995; note: % is set by controls: 0 for no effect and ±100 for the full control effect; nearly all actives have a fitted effect of over 55% in size
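Overnight-seeded V1b-HEK293 cells in 1% FBS got compound, then vasopressin (25 nM final, 5 min, 37C), then lysis buffer. AlphaScreen detection of phospho-ERK; activity normalized to basal and full-stimulation controls.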
HEK293 cAMP ctrl = raises cAMP in parental HEK293 cells, TSHR agonist counter-screen; parental HEK293 CNG cAMP sensor, membrane potential fluorescence; 73,000 tested, 2.5% active; Potency, µM (titrated, usually from 57.1 µM), inactives show at the highest dose activation, actives largely listed as activators; AID 938; note: % of control where 0% means no effect; nearly all actives have a fitted effect of over 55% in size
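Parental HEK 293 cells stably expressing a cAMP-gated CNG channel were loaded with membrane potential dye containing 100 uM RO 20-1724 for 60 min. Compound added for 30 min; depolarization read as fluorescence intensity at 590 nm.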
Numbers without * were called inactive; i = inactive; u = inconclusive; x = no result shown; [ ] = remark or other dose. Shown are actives, neighbours in structure and some others; about 7.2% of the full set was active somewhere. Unless noted, calls come from the whole dose curve; as a rule, active = well fitted curve in the direction sought with a large enough effect; inconclusive = small, poorly fitted or top-dose-only effect, or another doubt; inactive = no such curve, though single readings can be large; an effect the other way counts as inactive or inconclusive. Potency is the fitted concentration of half-maximal effect.

SMILES	Tau filament bind	FLuc inh	PK Bst	TSHR agonist	ERK AVP inh	HEK293 cAMP ctrl
O=C1c2ccccc2-c2ccc(NC(=O)[C@H]3CCCC[C@@H]3C(=O)O)cc21	-14%[11.4 µM]	0%[11.4 µM]	x	-6%[11.4 µM]	-10%[11.5 µM]	2%[11.4 µM]
NC(N)=N/N=C\c1ccc(C2CCNCC2)cc1	11%[11.4 µM]	4%[11.4 µM]	x	1%[11.4 µM]	-10%[11.5 µM]	21%[11.4 µM]
CC(C)=C[C@H]1[C@@H](COC(=O)c2cc3c(cc2Cl)OCO3)C1(C)C	-10%[11.4 µM]	3%[11.4 µM]	x	5%[11.4 µM]	47%[11.5 µM]	13%[11.4 µM]
Cc1cnc(CNc2nc(-c3ccccc3Cl)nc3ccccc23)cn1	-4%	-4%[2.29 µM]	x	u	-4%	u
CN1CCN(c2ccnc(-c3ccc(N(C)C)cc3)n2)CC1	16%	-1%[2.29 µM]	x	0%	-12%	-17%
CC(C)OC(=O)CN1CCN(C2c3ccccc3-c3ccccc32)CC1	-15%	2%	>57	25µM*	10%	19%
COc1ccc(-c2nnc(CSc3nc4ccccc4c(=O)n3C)o2)cc1OC	1%	-33%	>57	u	u	25µM*
COc1ccc(-c2csc(N3CCN(C(=O)c4ccco4)CC3)n2)cc1	12%	-21%	x	6%	10µM*	4%
COC(=O)[C@@]1(Cc2ccc(OC)cc2)[C@H]2c3cc(C(=O)N(C)C)n(Cc4ccccc4)c3C[C@H]2CN1C(=O)c1ccccc1	16%	x	x	u	11%	13µM*
COc1cccc(Nc2ncc3nc(-c4cccs4)c(=O)n(Cc4cccs4)c3n2)c1	i	0%[11.4 µM]	x	2%	4%	12%
CCCCCCC=O	2%	x	x	u	29%	-9%
CN(C)S(=O)(=O)c1cccc(C(=O)NCCc2ccccc2)c1	-6%	13µM*	i	-4%	-1%	0%
CCOC(=O)c1cccc(NC(=O)C2CCCN2S(=O)(=O)c2cccc3cccnc23)c1 (stereo not given)	i	0%	x	-3%	-11%	1%
CCc1nnc2n1N=C(c1ccc(-c3ccc(Cl)cc3Cl)o1)CS2	25µM*	0%	>57	12%[11.4 µM]	-29%	10%
COc1c(N2C[C@@H]3CCCN[C@H]3C2)c(F)cc2c(=O)c(C(=O)O)cn(C3CC3)c12	x	x	x	x	27%	x
CN1CCN(c2ncc3nc(-c4cn(C)c5ccccc45)c(=O)n(Cc4cccs4)c3n2)CC1	408%	0%[11.4 µM]	x	-2%	44%	5%
CCCN1C(=O)c2ccc(C(=O)Nc3nccs3)cc2C1=O	-7%	13µM*	>57	-4%	-17%	-7%
CN(Cc1ccco1)c1ccnc(-c2ccoc2)n1	86%	1%[2.29 µM]	x	-1%	0%	-12%
O=C(Nc1ccc2c(c1)nc1n2CCSC1)c1ccccc1	-28%	10µM*	u	-8%	u	-12%
C[C@H]1CC[C@@H]2[C@@H](C)[C@H]3[C@H](C[C@H]4[C@@H]5CC=C6C[C@@H](O[C@]7(O[C@H]8O[C@@H](C)[C@@H](O)[C@@H](O)[C@@H]8O)C[C@@H](O[C@@H]8O[C@H](CO)[C@@H](O)[C@H](O)[C@@H]8O)[C@@H](O)[C@H](CO)O7)CC[C@]6(C)[C@H]5CC[C@@]34C)N2C1	62%[25.6 µM]	12%[25.5 µM]	x	0%[25.6 µM]	32%[25.7 µM]	1%[25.6 µM]
Cc1ncsc1C(=O)Nc1nc2c(s1)CC(C)CC2 (stereo not given)	-2%	10µM*	10*	0%	-17%	3%
Cc1ccc(S(=O)(=O)N[C@@H]2COC(=O)C/C=C\[C@H](C)COC(=O)N[C@@H](C)C(=O)C/C=C\[C@H]2C)cc1	x	2%[11.4 µM]	x	u	9%[11.5 µM]	u
Cc1ccc(-c2nnc(SCC(=O)O)n2N)cc1	-2%	-2%	>57	0%	5%	0%
CC1CCC(C(=O)O)NC1c1cccc(N2CCOCC2)c1 (stereo not given)	x	x	x	-3%[11.4 µM]	16%[11.5 µM]	-2%[11.4 µM]
CN(C)c1ccc(/C=N/n2ncc3ccccc32)cc1	-26%	4µM*	1.9*	7%[11.4 µM]	22%	-5%
SMILES	Tau filament bind	FLuc inh	PK Bst	TSHR agonist	ERK AVP inh	HEK293 cAMP ctrl
CN(C)c1ccc(-c2nc(Nc3ccncc3)c3ccccc3n2)cc1	10µM*	0.4µM*	x	u	16µM*	-49%
O=C(CSc1nnnn1-c1ccccc1)NC(=O)Nc1ccc2c(c1)OCCO2	137%	16µM*	x	x	-8%	25%
COc1ccccc1-c1noc(-c2ccco2)n1	-5%	20µM*	x	3%	-24%	4%
CN(C)C(=O)c1ccc(-c2nc(Nc3ccncc3)c3ccccc3n2)cc1	-1%	-10%[2.29 µM]	x	3%	-19%	-11%
Cc1cccc2cc3ccc4ccccc4c3cc12	4%[11.4 µM]	-3%[11.4 µM]	x	10%[11.4 µM]	-5%[11.5 µM]	-4%[11.4 µM]
O=C(NC1CCCCCC1)C1c2ccccc2C(=O)N1Cc1ccco1 (stereo not given)	-1%	2%	>57	u	21%	13µM*
O=C1c2ccccc2C(=O)N1Cc1nc2ccccc2c(=O)n1CCCn1ccnc1	8%	4%	x	-2%	-7%	6%
COC(=O)c1c(-c2ccc(F)cc2)csc1NC(=O)c1ccco1	i[11.4 µM]	13µM*	x	u	0%	4µM*
O=[N+]([O-])c1cccc(/C=N\Nc2ccc3ccccc3n2)c1O	3.2µM*	3.2µM*	x	-13%[11.4 µM]	-25%[11.5 µM]	-5%[11.4 µM]
N#Cc1ccc(CN2CCC3(CCNCC3)CC2)cc1	5%	-5%[11.4 µM]	x	-4%	-3%	5%
Cc1ccc(NC(=O)N2CCC(C(=O)NCc3ccccc3)CC2)cc1	-13%	0%	>57	-2%	27%	3%
CCNc1nc(Oc2ccc(C(=O)OCC)cc2)nc(SC)n1	30%	1%	x	u	6%	u
Cc1occc1C(=O)Nc1ccc2ccccc2c1	10µM*	20µM*	x	9%	-30%	6%
CCOC(=O)c1sc2nc(N3CCOCC3)c3c(c2c1N)CCN(C)C3	7.9µM*	0%	>57	-9%	-17%	-12%
Cc1ccc(-c2noc(CN(C(=O)CCCN3C(=O)c4ccccc4C3=O)C(C)C)n2)cc1	16µM*	-1%	>57	u	-7%	u
COC(=O)CSc1nnc(-c2ccccc2O)n1-c1ccc(C)cc1	-22%	3%	>57	u	-14%	u
COc1ccc(OC)c(NC(=O)c2cc3ccccc3o2)c1	70%	-20%	x	u	-6%	32µM*
N=C1C(c2ccc(Br)cc2)=C(O)C2CCc3ccccc3N12 (stereo not given)	-4%	-1%	3*	u	16%	-65%
O=C(c1ccc2c(c1)OCCCO2)c1cccs1	-10%	13µM*	x	5%	-11%	11%
CSc1nc(C)c(C(=O)Nc2ccccc2)c(C)c1C#N	-2%	3%	>57	u	25%	25µM*
CCOc1ccccc1OCc1nn2c(COc3ccccc3)nnc2s1	21%	0%	>57	u	6%	16µM*
Cc1noc(C)c1C(=O)OCC(=O)c1c[nH]c2ccccc12	-22%	16µM*	x	-14%	1%	-16%
CCOc1cc(C(=O)N2CCN(c3ccccc3)CC2)cc(OCC)c1OCC	-15%	2%	x	u	-14%	u
CN(C)c1ccc(-c2cc(Nc3ccc(F)cc3)ncn2)cc1	367%	-23%[2.29 µM]	x	-12%	u	-14%
